GC-B act – GC-B (human) receptor activation; HEK293-GC-B cells, CNP EC30, cGMP TR-FRET; 0% at EC30 CNP, 100% saturating CNP; activation, % at 10 µM; P20594; AID 1920062; 0.11% of 370,000 active;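 active = activation at 10 µM reaching about 35% in either raw or pattern-adjusted values, limit read from the data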
V-ATPase pHluor – alters yeast V-ATPase proton transport. AID 504577. 0.37% of 350,000 active. response, % at 10 µM. S. cerevisiae, pHLuorin cytosolic pH fluorescence; in the data active = response mostly above about 7.3%, no sharp cut-off; inactive = mostly below about 5.4%; note: actives read high
Rev-erbA mod – Rev-erb alpha (human) modulation; activity, % at 10 µM; Rev-erbα–FITC-DNA binding, fluorescence polarization, 90 min; 0.79% of 370,000 active; P20393; AID 1259318;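 active = activity above about 14%, limit read from the data; passing the limit was not always enough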;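 note: 0% = DMSO wells with 35 nM protein and 100% = DMSO wells with 750 nM protein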
Target sequence (P20393 whole entry, looked up): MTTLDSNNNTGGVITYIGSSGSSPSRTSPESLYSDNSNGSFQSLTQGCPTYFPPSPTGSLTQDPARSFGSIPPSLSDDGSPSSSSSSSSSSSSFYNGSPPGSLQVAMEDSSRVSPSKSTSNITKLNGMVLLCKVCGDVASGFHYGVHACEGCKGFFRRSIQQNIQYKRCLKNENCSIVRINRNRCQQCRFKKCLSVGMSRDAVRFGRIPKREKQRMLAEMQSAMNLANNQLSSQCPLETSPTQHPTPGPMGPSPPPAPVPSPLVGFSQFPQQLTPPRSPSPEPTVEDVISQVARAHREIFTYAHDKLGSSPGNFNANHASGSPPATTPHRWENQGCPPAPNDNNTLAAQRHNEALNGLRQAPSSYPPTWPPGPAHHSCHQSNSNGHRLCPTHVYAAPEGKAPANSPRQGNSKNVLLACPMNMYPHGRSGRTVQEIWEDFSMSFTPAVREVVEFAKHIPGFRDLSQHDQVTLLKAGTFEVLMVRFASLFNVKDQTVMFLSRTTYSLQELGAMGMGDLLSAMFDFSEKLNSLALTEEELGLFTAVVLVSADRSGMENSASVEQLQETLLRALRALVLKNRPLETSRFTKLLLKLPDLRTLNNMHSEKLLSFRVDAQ
NPR1 activator – GC-A (human) enzyme activation; P16066; HEK293 GC-A cells, cGMP TR-FRET, EC30 ANP; 0% at EC30 ANP, 100% saturating ANP; activation, % at 10 µM; 0.14% of 370,000 active; AID 1671463; in the data active = activation above about 40%
PG9 binder – small molecules binding HIV-1 gp120 antibody PG9 | TR-FRET gp120-PG9 antibody binding | inhibition, % at 6.7 µM | 0.43% of 360,000 active; in the data active = inhibition above about 8.5%
NR1D1 mod conf – confirmation of modulators of human Rev-erb alpha DNA binding. shares compounds with Rev-erbA mod. Rev-erb alpha FITC-DNA binding, fluorescence polarization, 90 min. activation, % at 25 µM. 61% of 3,000 active. AID 1259319;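 active = activation at or above a set limit, or at least 3 SD above the negative control mean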;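 note: 0% = 35 nM protein with DMSO and 100% = 750 nM protein high control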
RORg DNA counter – RORgamma DNA-binding activity, dose-response counter-screen; AID 1259320; 8% of 910 active; purified RORgamma protein-FITC-DNA binding, fluorescence polarization; IC50, µM; shares compounds with Rev-erbA mod;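 active = Compounds whose fitted half-maximal concentration for disrupting protein-DNA binding is below 10 micromolar; the record names Rev-erb in its text, so the target is in doubt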
Starred values were filed as active, the others as inactive; i = inactive; · = no result given. Shown are actives, neighbours in structure and some others; about 1.6% of the full set was active somewhere.

SMILES	GC-B act	V-ATPase pHluor	Rev-erbA mod	NPR1 activator	PG9 binder	NR1D1 mod conf	others
O=C(Nc1nc(-c2cccs2)c(-c2cccs2)s1)C1CCCC1	-3.1	-0.4	80.3*	4.2	4.0	113.9*	RORg DNA counter=i
O=C(NCCc1ccc(Cl)cc1)c1ccc2nccnc2c1	-0.6	-1.3	13.8*	0.1	-1.0	5.2
O=C(CCc1ccccc1)NC(=S)Nc1ccc2c(c1)C(=O)OC2	5.2	0.7	30.7*	2.4	8.2	30.1*
COc1ccccc1NC(=O)C1=C(C)N(c2ccccc2)C(=S)NC1c1cccc(C(F)(F)F)c1 (stereo unspecified)	-3.5	5.1	-2.8	-8.7	2.8	·
CN1/C(=C\C=C2/SC(=S)NC2=O)C(C)(C)c2ccccc21	-5.0	-2.4	37.4*	-4.8	-5.6	18.9*
CCOC(=O)c1c(NC(=S)NCCc2ccccc2)sc2c1CC(C(C)C)OC2 (stereo unspecified)	2.9	0.7	26.0*	0.6	1.4	25.3*
CCCCc1nnc(NC(=O)C2CCN(c3ncnc4sc(C)c(C)c34)CC2)s1	0.3	0.0	18.9*	-2.7	3.9	11.2
C=CCN(CC#CC1=CCCCC1)CC1CC1	7.5	·	7.0	0.3	·	·
CCOC(=O)c1csc(NC(=O)C2CCCN(S(=O)(=O)c3cc(OC)ccc3OC)C2)n1 (stereo unspecified)	5.1	·	0.1	3.2	·	·
Cc1ccc(C)c(Nc2nc3c(S(=O)(=O)c4ccccc4)nnn3c3ccccc23)c1	12.2	2.2	63.3*	16.8	1.2	32.8*	RORg DNA counter=>40
O=C1/C(=C\c2cc(Cl)c(O)c(Cl)c2)SC(=S)N1Cc1ccccc1	0.7	97.1*	67.3*	5.9	1.5	50.9*	RORg DNA counter=i
Cc1onc(-c2c(F)cccc2Cl)c1C(=O)Nc1sc2c(c1C#N)CCC(C(C)(C)C)C2 (stereo unspecified)	3.3	-5.3	26.8*	1.7	-1.8	19.6*
Cc1ccccc1N1C(=O)c2cccc3c(N(C)CCO)ccc(c23)C1=O	-0.7	3.5	40.5*	2.6	-1.5	38.0*
CCOC(=O)c1sc(NC(=S)NC(=O)c2ccc(OC)cc2)nc1C	-8.0	-7.0	83.1*	6.7	-0.5	65.5*	RORg DNA counter=>40
CCN1C(=O)/C(=C\N2CCN(C)CC2)SC1=S	5.1	-4.3	2.8	4.2	-2.2	·
O=C(CSc1ncnc2c1oc1ccccc12)Nc1ccc2c(c1)OCCO2	2.1	-2.3	676.1*	-3.2	8.2	568.7*	RORg DNA counter=i
CCOc1ccc(-n2c(COc3ccccc3)nnc2SCC(=O)Nc2ccc(OCc3ccccc3)cc2)cc1	10.3	·	4.4	0.3	·	·
CC1=NN(c2ccccc2)C(=O)/C1=C\C=C\c1ccccc1	-7.3	1.1	-4.3	-1.1	-3.4	·
COc1ccc(C2=NN(C(=O)COc3ncnc4ccccc34)C(c3ccco3)C2)cc1 (stereo unspecified)	0.2	0.3	30.9*	8.5	-0.8	6.3
CCn1c(SCc2c(F)cccc2F)nc2sc3c(c2c1=O)CCCC3	3.4	·	7.2	0.8	·	·
CC(C)COc1ccc(C(=O)Nc2ccc(NC(=O)c3ccco3)c(Cl)c2)cc1	-3.5	0.6	8.3	-2.7	2.2	·
O=C(Nc1ccccc1)c1ccc(N2CCN(c3ccccc3)CC2)c(S(=O)(=O)N2CCOCC2)c1	2.3	-3.7	60.7*	-0.1	-1.7	29.5*
Cc1cc(NC(=O)c2ccc(Cl)cc2)ccc1NC(=O)c1ccccc1Cl	0.6	3.3	-6.6	26.4	1.2	·
CCCCC(CC)CCC(CC(C)C)OS(=O)(=O)O (stereo unspecified)	·	·	0.6	·	·	·
COc1ccc(CC(=O)Nc2sc3c(c2C(N)=O)CCCC3)cc1	5.5	-4.6	-2.7	2.3	-0.2	·
SMILES	GC-B act	V-ATPase pHluor	Rev-erbA mod	NPR1 activator	PG9 binder	NR1D1 mod conf	others
Cc1oc(-c2ccccc2)cc1C(=O)Nc1cccc(/C=C\C(=O)O)c1	-3.5	-0.8	-2.2	-4.0	-0.4	·
CCOC(=O)c1cc(-c2cc3ccccc3o2)nc2c1c(=O)[nH]c(=O)n2CCOC	0.8	-14.9	27.2*	4.5	-0.2	8.8
COc1ccc(C(=O)Nc2cc(OC)c(Cl)cc2Cl)cc1	-3.0	3.1	0.5	-2.2	-1.3	·
CCOC(=O)Cn1cc(CN2CCS(=O)(=O)N(Cc3ccc(OC)cc3)C(C(=O)OC)C2)nn1 (stereo unspecified)	2.6	·	4.7	-1.1	·	·
COc1ccc(-c2cc3nc[nH]c(=O)c3s2)cc1	-4.6	0.9	41.6*	5.3	1.1	14.9
CN(C)c1ccc(C#Cc2ccc3cc(CCCO)oc(=O)c3c2)cc1	-1.4	-2.4	28.5*	6.3	1.5	5.6
COC(=O)[C@H](C)N(Cc1cn(Cc2ccccc2)nn1)S(=O)(=O)c1ccccc1Br	6.0	·	2.7	1.7	·	·
O=C(Nc1ccccn1)c1sc2cccc(F)c2c1Cl	-8.4	-0.1	25.4*	-5.9	1.2	9.4
Cc1ccc(-c2nc3ncccc3o2)cc1NC(=O)CC(C)C	2.4	8.9	6.3	0.7	-0.9	·
Cc1ccc(S(=O)(=O)N(C)c2ccc(OCC(=O)Nc3nc4c(ccc5ccccc54)s3)cc2)cc1	2.0	0.2	24.4*	-1.2	-2.0	26.9*
O=C(NCCc1c[nH]c2ccccc12)OCc1cn(Cc2ccccc2Cl)nn1	3.1	·	3.5	1.1	·	·
CCCCOc1ccc(C(=O)NC2CCCCN(CC)C2=O)cc1 (stereo unspecified)	0.3	·	-2.1	4.3	·	·
CC1(C)CC2CC(C)(CN2C(=O)c2cc(-c3ccccc3)on2)C1 (stereo unspecified)	-3.0	-4.0	28.9*	-4.3	-0.7	-3.3
O=C(Nc1ccc(F)cc1F)C1CCN(c2ncnc3c2sc2cccc(F)c23)CC1	2.1	4.0	32.6*	2.6	0.2	27.3*
O=C(CSc1ncnc2c(-c3ccc(Cl)cc3)nsc12)c1ccccc1	-0.7	-0.2	33.8*	-7.1	1.2	18.9*
O=C(Nc1nnc(-c2cccs2)s1)C1CC1	-3.4	-1.5	7.6	0.8	1.3	·
CCOC(=O)C1C[C@@H](O)C=CC1=O (stereo partly specified)	-3.8	·	2.7	1.9	·	·
CCOc1ccc(NC(=O)c2cc3c(=O)n(C)c4ccccc4c3n2C)cc1	-3.5	-3.3	40.9*	-1.4	-0.9	21.0*
COc1ccc(OC)c(NC(=O)c2cc3oc4ccccc4c3cc2O)c1	-1.5	-18.0	40.6*	7.1	1.2	15.3

Screening data from PubChem BioAssay.
